Results reported in PubChem BioAssay (NCATS).
Inconclusive results are not listed. Values without a mark were called inactive. Active and inactive are the calls of the source. The call rests on the fitted dose curve; in most records, active means well fitted cell-killing curve with a large enough effect; inconclusive means small, poorly fitted or top-dose-only effect, or effect the other way; inactive means no such curve, though single readings can be large or run the other way.

Assay: Quantitative highthroughput screen to assess conditional lethalithy of SEM cells grown in Human Plasma-Like Medium with dialyzed fetal bovine serum (HPLM+ds) (AID 1963882); further: nearly all actives have a fitted effect of over 35% in size
Conditions: SEM B-ALL cells in HPLM+ds, CellTiter-Glo viability, 48 h; series mostly up to 45.8 µM; viability: at the top concentration
From the text: Assay Provider: Jason Cantor Ph.D.
Department of Biochemistry
University of Wisconsin-Madison, Madison, WI, USA
Chemical screening studies have identified drug sensitivities across hundreds of cancer cell lines but most putative therapeutics fail to translate. Discovery and development of drug candidates in models that more accurately reflect nutrient levels in human blood is a major challenge. Here we performed high-throughput screens in conventional versus Human Plasma-Like Medium (HPLM) to identify compounds that were "missed" when screening using the artificial culture condition. Sets of conditional anticancer compounds spanned phases of clinical development and included non-oncology drugs were assessed. […] We also traced conditional phenotypes for several chemotherapeutics to availability of HPLM-specific metabolites and confirmed others for compounds whose reported targets are encoded by nonessential genes. Our findings establish generalizable strategies for exploiting conditional lethality in HPLM to reveal therapeutic candidates and mechanisms of action in cancer cells.
Described herein are the results of each viability screens against three cell lines: NOMO1 (an acute myeloid leukemia cell line); P12-Ichikawa (a T-cell acute lymphoblastic leukemia); and SEM (a B-cell ALL). Each assay was screened using 3 different cell culture media: homemade human plasma-Like medium with 10% dialyzed fetal bovine serum (HPLM+ds); RPMI1640 with 10% untreated FBS and 5mM glucose (RPMI+s); and RPMI1640 with 10% dialyzed fetal bovine serum and 5 mM glucose (RPMI+ds).
PROTOCOL TABLE (as described by Inglese J, Shamu CE and Guy RK. 2007)
SEQUENCE No. (e.g., 1, 2, 3, etc.); […] (e.g., Cells, Incubation, Reagent, etc.); VALUE and DESCRIPTION.
1; Cells; 5 uL; white, solid bottom 1536-well Greiner assay plate.
2; Compounds; 23 nL; Kalypsis pin tool (Wako USA) equipped with a 1536-well pin head to transfer to the assay plates.
3; Incubation; 48 hours; 37C incubation.
4; Reagent; 3 uL; CellTiter Glo (Promega).
5; Incubation; 5 min, room temperature
6; Detection; Luminescence, Viewlux PerkinElmer.
NOTES (numbers refer to Sequence numbers above)
1. Briefly, 5 ul of cell reagent was dispensed using a Multidrop Combi Dispenser. The NOMO1 and SEM cells were plated at 500 cells/well and the P12-Ichikawa line at 1000 cells/well.
2. After seeding the cells, 23 nL of MIPE 4.1 library compounds (in DMSO) were added to each plate using a Kalypsys 1536 Pintool dispenser. Bortezomib at final concentration of […] and DMSO were added to each plate as positive and negative controls respectively. For each screen, MIPE 4.1 compounds were added over an eleven-point concentration range […] in 3-fold dilutions.
3. Each plate was covered with a stainless steel gasketed lid to prevent evaporation and incubated for 48 hour at 37C, 95% relative humidity, and 5% CO2.
4-5. Three microliter CellTilter-GloTM luminescent substrate mix (Promega) reagent was added to the assay plate and incubated at room temperature for 5 min.
6. The luminescence signal was measured using a ViewLux (PerkinElmer) multiplate reader with a 2 second exposure time per plate. Data for each compound were normalized as percent viability such that measurements for DMSO and the empty well controls in each plate were defined as 100% and 0%, respectively.
Potency means the concentration at half of the fitted maximal effect.

Row | Compound | viability | Potency
1 | CC(C)(O)CC[C@@H](O)[C@](C)(O)[C@H]1CC[C@@]2(O)C3=CC(=O)[C@@H]4C[C@@H](O)[C@@H](O)C[C@]4(C)[C@@H]3CC[C@]12C | 99.8% | 
2 | CNC(=O)[C@H](CC1=CN=C2C=CCC=C12)NC(=O)[C@@H](CC(=O)NO)CC(C)C | 89.7% | 
3 | CC[C@H](CC[C@@H](C)[C@H]1CC[C@H]2[C@@H]3CC=C4C[C@@H](O)CC[C@]4(C)[C@@H]3CC[C@]12C)C(C)C | 88.8% | 
4 | O=c1[nH]c(=O)n([C@H]2C[C@@H](O)[C@@H](CO)O2)cc1F |  | 23.5 nM (active)
5 | CC(C)c1c(C(=O)Nc2ccccc2)c(-c2ccccc2)c(-c2ccc(F)cc2)n1CC[C@H](O)C[C@@H](O)CC(=O)O | 88.8% | 
6 | Cc1cn([C@H]2C[C@H](N=[N+]=[N-])[C@@H](CO)O2)c(=O)[nH]c1=O | 88.8% | 
7 | O=C(CCCCCCC(=O)Nc1ccc([C@H]2O[C@@H](CSc3nc(-c4ccccc4)c(-c4ccccc4)o3)C[C@@H](c3ccc(CO)cc3)O2)cc1)NO |  | 7430 nM (active)
8 | C[C@]12CCC(=O)C=C1[C@@H]1CC1[C@H]1[C@H]3[C@@H]4C[C@H]4[C@@]4(CCC(=O)O4)[C@@]3(C)CC[C@H]12 (stereo not given in full) | 84% | 
9 | O=C(O)c1cc(=O)[nH]c(=O)[nH]1 | 92.5% | 
10 | C[C@H](O)[C@@H]1C(=O)N2C(C(=O)O)=C(S[C@@H]3CN[C@H](CNS(N)(=O)=O)C3)[C@@H](C)[C@@H]12 | 101% | 
11 | O=C1c2c(O)ccc(O)c2C(=O)c2c(NCCNCCO)ccc(NCCNCCO)c21 |  | 332 nM (active)
12 | OC(CN1CCN(c2cccc(Cl)c2)CC1)C(c1ccccc1)c1ccccc1 (stereo not given) |  | 833 nM (active)
13 | O=C(C=Cc1ccc(CN(CCO)CCc2c[nH]c3ccccc23)cc1)NO |  | 264 nM (active)
14 | O=c1c(O)c(-c2ccc(O)c(O)c2)oc2cc(O)cc(O)c12 | 77.1% | 
15 | O=C(NCCS(=O)(=O)c1ccc(C(F)(F)F)cn1)c1ccc(Cl)cc1 | 102% | 
16 | O=C(Nc1cc2cc[nH]c2cn1)c1ccccc1 |  | 3720 nM (active)
17 | Cc1ccccc1C(=O)Nc1ccc(C(=O)N2CCCC(O)c3cc(Cl)ccc32)c(C)c1 (stereo not given) | 96.8% | 
18 | CCN(C)C(=O)Oc1cccc([C@H](C)N(C)C)c1 | 108% | 
19 | NC(=O)Nc1sc(-c2ccc(F)cc2)cc1C(N)=O |  | 16600 nM (active)
20 | Cc1c(NC(=O)OC[C@@H]2COCCN2)cn2ncnc(Nc3ccc4c(cnn4Cc4cccc(F)c4)c3)c12 |  | 9350 nM (active)

Row | Compound | viability | Potency
21 | c1ccc2c(-c3cnn4cc(-c5ccc(N6CCNCC6)cc5)cnc34)ccnc2c1 |  | 2640 nM (active)
22 | Cc1[nH]nc2ccc(-c3cncc(OC[C@@H](N)Cc4ccccc4)c3)cc12 |  | 1180 nM (active)
23 | Cc1cc(-c2ccc(CC(=O)Nc3ccc(-c4cccnc4)cc3)cc2)ccn1 |  | 6620 nM (active)
24 | C[C@@H]1CC=CC=CC=CC=C[C@@H](O[C@@H]2O[C@H](C)[C@@H](O)[C@H](N)[C@H]2O)C[C@@H]2O[C@](O)(C[C@@H](O)C[C@@H]3O[C@@H]3C=CC(=O)O1)C[C@H](O)[C@@H]2C(=O)O | 111% | 
25 | CC(C)(OCc1nn(Cc2ccccc2)c2ccccc12)C(=O)O | 95.7% | 
26 | O=C(CCc1ccc(O)cc1)c1c(O)cc(O)cc1O[C@@H]1O[C@H](CO)[C@H](O)[C@H](O)[C@H]1O | 88.4% | 
27 | O=C(O)C1CCCN(CCC=C(c2ccccc2)c2ccccc2)C1 (stereo not given) | 92.6% | 
28 | CC1(C)[C@H](C(=O)O)N2C(=O)C[C@H]2S1(=O)=O | 103% | 
29 | COc1ccc(C2Sc3ccccc3N(CCN(C)C)C(=O)C2OC(C)=O)cc1 (stereo not given) | 111% | 
30 | O=C(c1ccc(C(=O)N2CCC(N3CCCC3)CC2)c(Nc2ccccc2)c1)N1CCC(N2CCCC2)CC1 | 99.3% | 
31 | CN(C)CCN(Cc1ccc(Cl)cc1)c1ccccn1 | 101% | 
32 | CC(=O)O[C@@]12CO[C@H]1C[C@H](O)[C@@]1(C)C(=O)[C@H](O)C3=C(C)[C@@H](OC(=O)C(O)[C@@H](NC(=O)OC(C)(C)C)c4ccccc4)C[C@@](O)([C@@H](OC(=O)c4ccccc4)[C@@H]21)C3(C)C (stereo not given in full) | 5.01% | 
33 | CC1(C)CC(=O)c2c(C(F)(F)F)nn(-c3ccc(C(N)=O)c(NC4CCC(OC(=O)CN)CC4)c3)c2C1 (stereo not given) |  | 264 nM (active)
34 | C[C@H](NC(=O)[C@@H](O)c1cc(F)cc(F)c1)C(=O)N[C@@H]1C(=O)N(C)c2ccccc2-c2ccccc21 | 93.7% | 
35 | CN1CCC(COc2cnc(-c3cccc(Cn4nc(-c5cccc(C#N)c5)ccc4=O)c3)nc2)CC1 | 84.8% | 
36 | O=C(O)[C@H](Cc1c[nH]c2ccccc12)N1C(=O)c2ccccc2C1=O | 81.9% [at 92.2 µM] | 
37 | O=C1c2c(O)cc(O)cc2O[C@H](c2cc(O)c(O)c(O)c2)[C@H]1O |  | 3720 nM (active)
38 | Cc1cnc(Nc2ccc(N3CCN(C)CC3)cc2)nc1Nc1cccc(S(=O)(=O)NC(C)(C)C)c1 |  | 1050 nM (active)
39 | CCCCCCNC(=O)n1cc(F)c(=O)[nH]c1=O | 81.8% | 
40 | CC1(C)OC2CC3C4CC(F)C5=CC(=O)C=CC5(C)C4C(O)CC3(C)[C@]2(C(=O)CO)O1 (stereo not given in full) |  | 2350 nM (active)
